Inconclusive results are not listed. The source made the active and inactive calls. Unless noted, the call rests on the fitted dose curve; in most records, active means well fitted curve in the direction sought with a large enough effect in the repeat runs; inconclusive means weak or mixed curves; inactive means no such curve, though single readings can be large; an effect the other way counts as inactive or inconclusive.
Key:
[1] = qHTS assay to identify small molecule agonists of the sonic hedgehog signaling (Shh) pathway - cell viability counter screen (AID 1259366); further: nearly all actives have a fitted effect of over 50% in size
Summary of the method: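 NIH/3T3-derived Gli1-Luc reporter cells, 2,000 per well, received compound after 4 h and were treated about 23 h at 37C. Viability measured in the same wells by CellTiter-Fluor fluorescence after 1 h.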

[2] = qHTS assay to identify small molecule antagonists of the sonic hedgehog signaling (Shh) pathway - cell viability counter screen (AID 1259367); further: nearly all actives have a fitted effect of over 55% in size
Summary of the method: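 Using CellTiter-Fluor, viability of Gli1-Luc reporter 3T3 cells is read by fluorescence in the wells used for the Shh luciferase assay. Treatment lasts 23 hr with conditioned medium, then reagent 1 hr at 37C.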

[3] = qHTS assay to identify small molecule agonists of the sonic hedgehog signaling (Shh) pathway (AID 1259368; calls by dose curve;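 further: NIH/3T3-derived 3T3Gli1-Luc cells carrying a stable Gli1-driven firefly luciferase reporter; series mostly up to about 92 µM; nearly all actives have a fitted effect of over 15% in size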)
Summary of the method: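 Mouse fibroblast (NIH/3T3) reporter cells with stably integrated Gli1-Luc were treated 24 hr with compound; firefly luciferase luminescence served as the read-out.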

[4] = qHTS assay to identify small molecule antagonists of the sonic hedgehog signaling (Shh) pathway (AID 1259369; calls by dose curve; further: nearly all actives have a fitted effect of over 45% in size)
Summary of the method: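 Conditioned medium drives Shh signalling in 3T3Gli1-Luc cells; compounds in DMSO co-applied, 24hr at 37 C, then luciferase luminescence.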

[5] = molecular target: Estrogen receptor beta (Homo sapiens) (UniProt Q92731); test: qHTS assay to identify small molecule antagonists of the estrogen receptor beta (ER-beta) signaling pathway (AID 1259378; active means well fitted inhibition curve with a large enough effect in the signal ratio in the repeat runs, not every such curve was filed as active; the % refers to the signal ratio)
Summary of the method: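 Antagonist mode: compounds added to beta-lactamase reporter HEK293T ER-beta-UAS cells stimulated with E2 (1nM final), 16 hr at 37C. LiveBLAzer B/G FRET substrate, 2 hours room temperature, fluorescence read-out.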

[6] = qHTS assay to identify small molecule agonists of the androgen receptor (AR) signaling pathway in the presence of an antagonist - cell viability counter screen (AID 1259379);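 further: MDA-kb2 human breast cancer cells carrying an MMTV luciferase reporter; series mostly up to about 92 µM; nearly all actives have a fitted effect of over 25% in size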
Summary of the method: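 A CellTiter-Fluor read-out measured viability of MDA-kb2 reporter cells (MMTV promoter with AR and GR response elements). Treatment: nilutamide 3.0uM final with compounds at 15 concentrations, 16 hr, 37C, 0% CO2.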

[7] = qHTS assay to identify small molecule agonists of the estrogen receptor beta (ER-beta) signaling pathway - cell viability counter screen (AID 1259380); further: nearly all actives have a fitted effect of over 30% in size
Summary of the method: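 Cells used were ER-beta-UAS-bla HEK293T in medium with 2% charcoal-stripped FBS. They were treated for 16 hr at 37C. Viability came from CellTiter-Glo luminescence.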

[8] = qHTS assay to identify small molecule antagonists of the estrogen receptor beta (ER-beta) signaling pathway - cell viability counter screen (AID 1259382); further: series mostly up to about 92 µM; nearly all actives have a fitted effect of over 55% in size
Summary of the method: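 Agonist-stimulated (1nM E2) ER-beta-UAS-bla HEK293T cells are incubated with library compounds for 16 hr at 37C. Cell viability is then assessed in the reporter-assay wells by adding CellTiter-Glo and reading luminescence after 30 min.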

[9] = molecular target: Estrogen receptor beta (Homo sapiens) (UniProt Q92731); test: qHTS assay to identify small molecule agonists of the estrogen receptor beta (ER-beta) signaling pathway (AID 1259377; active means well fitted activation curve with a large enough effect in the signal ratio in the repeat runs, not every such curve was filed as active; the % refers to the signal ratio)
Summary of the method: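 ER-beta-UAS-bla HEK293T cells in medium with 2% charcoal-stripped FBS were exposed to compounds for 16 h at 37C. Beta-lactamase reporter activity was read as fluorescence after 2 h with LiveBLAzer B/G FRET substrate at room temperature.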

[10] = molecular target: Androgen receptor (Homo sapiens) (UniProt P10275); test: qHTS assay to identify small molecule agonists of the androgen receptor (AR) signaling pathway in the presence of an antagonist (AID 1259381; calls by dose curve; further: nearly all actives have a fitted effect of over 15% in size)
Summary of the method: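 Using human MDA-kb2 cells with an MMTV promoter–luciferase construct (AR and GR response elements), agonist activity is scored under 3.0uM nilutamide (final) co-treatment; 16hr incubation, 37C, luminescence readout via ONE-Glo.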
On the % scale 0 is the no-effect control and ±100 the full control effect.

Sequence of Estrogen receptor beta (Homo sapiens) (Q92731 whole entry, looked up): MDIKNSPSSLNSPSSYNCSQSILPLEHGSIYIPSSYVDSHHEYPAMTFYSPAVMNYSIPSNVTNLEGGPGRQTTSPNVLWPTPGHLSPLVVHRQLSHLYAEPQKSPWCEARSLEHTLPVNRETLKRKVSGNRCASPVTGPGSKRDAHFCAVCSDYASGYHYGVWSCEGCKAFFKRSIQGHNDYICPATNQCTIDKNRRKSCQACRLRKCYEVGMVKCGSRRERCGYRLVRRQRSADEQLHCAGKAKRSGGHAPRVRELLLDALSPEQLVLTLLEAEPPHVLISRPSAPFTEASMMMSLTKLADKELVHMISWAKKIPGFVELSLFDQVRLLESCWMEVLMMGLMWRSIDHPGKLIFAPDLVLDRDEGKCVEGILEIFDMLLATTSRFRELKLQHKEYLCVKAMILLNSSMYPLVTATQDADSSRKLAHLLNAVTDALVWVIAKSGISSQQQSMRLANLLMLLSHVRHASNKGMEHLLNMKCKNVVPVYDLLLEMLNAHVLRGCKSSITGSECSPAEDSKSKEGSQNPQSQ
Sequence of Androgen receptor (Homo sapiens) (P10275 whole entry, looked up): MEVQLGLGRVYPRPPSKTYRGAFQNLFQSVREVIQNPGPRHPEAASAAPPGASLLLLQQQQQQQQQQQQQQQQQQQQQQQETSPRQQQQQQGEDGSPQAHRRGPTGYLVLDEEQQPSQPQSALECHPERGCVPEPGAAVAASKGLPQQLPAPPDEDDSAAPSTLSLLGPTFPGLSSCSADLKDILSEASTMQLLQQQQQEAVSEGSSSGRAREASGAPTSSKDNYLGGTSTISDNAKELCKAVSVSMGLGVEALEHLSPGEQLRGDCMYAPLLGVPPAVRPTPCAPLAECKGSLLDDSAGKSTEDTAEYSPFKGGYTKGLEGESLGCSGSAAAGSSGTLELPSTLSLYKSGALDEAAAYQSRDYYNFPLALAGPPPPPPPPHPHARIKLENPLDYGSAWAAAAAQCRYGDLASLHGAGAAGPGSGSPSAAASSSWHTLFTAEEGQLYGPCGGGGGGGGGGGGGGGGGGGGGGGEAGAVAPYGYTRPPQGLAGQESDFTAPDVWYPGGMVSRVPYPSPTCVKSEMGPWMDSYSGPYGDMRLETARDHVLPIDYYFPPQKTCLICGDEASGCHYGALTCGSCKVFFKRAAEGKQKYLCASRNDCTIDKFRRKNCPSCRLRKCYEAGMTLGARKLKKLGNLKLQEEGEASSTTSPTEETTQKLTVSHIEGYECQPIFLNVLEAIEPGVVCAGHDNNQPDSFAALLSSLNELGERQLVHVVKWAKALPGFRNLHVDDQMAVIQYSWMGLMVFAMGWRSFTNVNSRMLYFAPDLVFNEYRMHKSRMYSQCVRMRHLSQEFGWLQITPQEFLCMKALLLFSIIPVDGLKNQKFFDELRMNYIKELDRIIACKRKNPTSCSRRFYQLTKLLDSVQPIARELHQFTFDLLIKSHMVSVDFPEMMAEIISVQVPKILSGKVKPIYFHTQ

CCCCCCC(O)CO (stereo unspecified)
inactive: outcome [1] | outcome [2] | outcome [3] | Potency [4] | outcome [5] | outcome [6] | Potency [7] | outcome [8]

CCCCC(O)/C=C(C)/C=C/C=C/C(=O)N1CCCC1=O (stereo unspecified)
inactive: outcome [1] | outcome [2] | outcome [3] | Potency [4] | Potency [9] | outcome [5] | outcome [6] | Potency [7] | outcome [8]

CCOC(=O)CC
inactive: outcome [1] | outcome [2] | outcome [3] | Potency [4] | Potency [9] | outcome [6] | outcome [8]

Nc1ccc(C(=O)NCC(=O)O)cc1
inactive: outcome [1] | outcome [2] | outcome [3] | Potency [4] | Potency [9] | outcome [6] | Potency [7] | outcome [8]

CCCCCCCCCCCCCCBr
inactive: outcome [1] | outcome [2] | outcome [3] | Potency [4] | Potency [9] | outcome [5] | outcome [6] | Potency [7] | outcome [8]

O=CN1CCCCC1
inactive: outcome [1] | outcome [2] | outcome [3] | Potency [4] | Potency [9] | outcome [5] | outcome [6] | Potency [7] | outcome [8]

O=C(O)CCC(=O)Nc1ccc(S(=O)(=O)Nc2nccs2)cc1
inactive: outcome [1] | outcome [2] | outcome [3] | Potency [4] | Potency [9] | outcome [6] | outcome [8]

CC(C)(C)C(=O)CC(=O)C(C)(C)C
inactive: outcome [1] | outcome [2] | outcome [3] | Potency [4] | Potency [9] | outcome [5] | outcome [6] | Potency [7] | outcome [8]

COc1cc(S(N)(=O)=O)cc(C(=O)O)c1OC
inactive: outcome [1] | outcome [2] | outcome [3] | Potency [4] | outcome [5] | outcome [6] | Potency [7] | outcome [8]

CCCCCCCCOCCC#N
inactive: outcome [1] | outcome [2] | outcome [3] | Potency [4] | Potency [9] | outcome [6] | Potency [7] | outcome [8]

CCCCCCC(=O)c1ccccc1
inactive: outcome [1] | outcome [2] | outcome [3] | Potency [4] | outcome [5] | outcome [6] | Potency [7] | outcome [8]

CC(=O)SCC(CC(=O)c1ccc(C)cc1)C(=O)O (stereo unspecified)
inactive: outcome [1] | outcome [2] | outcome [3] | Potency [4] | Potency [9] | outcome [5] | outcome [6] | outcome [8]

CC(=O)OCC(=O)[C@@]1(O)CC[C@H]2[C@@H]3CCC4=CC(=O)C=C[C@]4(C)[C@H]3[C@@H](O)C[C@@]21C
inactive: outcome [1] | outcome [2] | outcome [3] | Potency [4] | Potency [9] | outcome [6] | Potency [7] | outcome [8]

C=CCON/C(CCC)=C1\C(=O)CC(C)(C)C(C(=O)OC)=C1O
inactive: outcome [1] | outcome [2] | outcome [3] | Potency [4] | Potency [9] | outcome [5] | outcome [6] | Potency [7] | outcome [8]

C=C(C)C(=O)OCCOC1CC2CC1C1C=CCC21 (stereo unspecified)
inactive: outcome [1] | outcome [2] | outcome [3] | Potency [4] | Potency [9] | outcome [5] | outcome [6] | outcome [8]

BrCCOc1ccccc1
inactive: outcome [1] | outcome [2] | outcome [3] | Potency [4] | Potency [9] | outcome [5] | outcome [6] | Potency [7] | outcome [8]

CCCCCC(CC)OC(=O)CCCOc1ccc(Cl)cc1Cl (stereo unspecified)
inactive: outcome [1] | outcome [2] | outcome [3] | Potency [4] | Potency [9] | outcome [5] | outcome [6] | Potency [7] | outcome [8]

C=CCn1cc[n+](C)c1
inactive: outcome [1] | outcome [2] | outcome [3] | Potency [4] | outcome [5] | outcome [6] | Potency [7] | outcome [8]

CCOC(=O)c1ccc(N(C)C)cc1
inactive: outcome [1] | outcome [2] | outcome [3] | Potency [4] | outcome [5] | outcome [6] | Potency [7] | outcome [8]

CCOCCOCCOC(C)=O
inactive: outcome [1] | outcome [2] | outcome [3] | Potency [4] | Potency [9] | outcome [6] | Potency [7] | outcome [8]

CCC(C)(C)C
inactive: outcome [1] | outcome [2] | outcome [3] | Potency [4] | Potency [9] | outcome [5] | Potency [7] | outcome [8]

Cc1ccccc1OCC(=O)O
inactive: outcome [1] | outcome [2] | outcome [3] | Potency [4] | Potency [9] | outcome [5] | outcome [6] | Potency [7] | outcome [8]

C[n+]1ccccc1/C=N/O
inactive: outcome [1] | outcome [2] | outcome [3] | Potency [4] | Potency [9] | outcome [5] | outcome [6] | Potency [7] | outcome [8]

C[C@@H]1NC(=O)[C@@H](N)CNC(=O)[C@H](C2CCNC(N)=N2)NC(=O)/C(=C/NC(N)=O)NC(=O)[C@H](CNC(=O)C[C@@H](N)CCCN)NC1=O (stereo partly specified)
inactive: viability change, negative = cytotoxic [1] -4% [at 0.349 µM] | viability change, negative = cytotoxic [2] 1.74% [at 0.349 µM] | activity change [3] 0.0291% [at 0.349 µM] | activity change, negative = inhibition [4] 22.6% [at 0.349 µM] | activation [9] 1.61% [at 0.348 µM] | activity, negative = inhibition [5] -0.409% [at 0.349 µM] | activity change, negative = cytotoxicity [6] 5.61% [at 0.35 µM] | activity change, negative = cytotoxicity [7] 11.9% [at 0.349 µM] | activity change, negative = cytotoxicity [8] 4.08% [at 0.349 µM]

CCCCCCCCS(=O)(=O)O
inactive: outcome [1] | outcome [2] | outcome [3] | Potency [4] | outcome [5] | outcome [6] | Potency [7] | outcome [8]

COCc1nnc(-c2ccc[n+]([O-])c2)n1-c1c(Cl)c(Cl)cc2[nH]c(=O)c(=O)[nH]c12
inactive: outcome [1] | outcome [2] | outcome [3] | Potency [4] | outcome [5] | outcome [6] | Potency [7] | outcome [10] | outcome [8]

CN(C)CCCN(C)C
inactive: viability change, negative = cytotoxic [1] -8.84% [at 8.39 µM] | viability change, negative = cytotoxic [2] 4.7% [at 8.39 µM] | activity change [3] 0.31% [at 8.39 µM] | activity change, negative = inhibition [4] 5.84% [at 8.39 µM] | activation [9] -0.616% [at 8.39 µM] | activity, negative = inhibition [5] 14.4% [at 8.39 µM] | activity change, negative = cytotoxicity [6] 4.3% [at 8.39 µM] | activity change, negative = cytotoxicity [7] 5.46% [at 8.39 µM] | activity change, negative = cytotoxicity [8] -0.979% [at 8.39 µM]
